D1 potentiator: potentiators of human D1 dopamine receptor; P21728; HEK293 TREx D1 cells, calcium flux, dopamine EC20 potentiation; potentiation, % at 10 µM; 360,000 compounds, 0.036% hits; AID 504651; in the data active = potentiation above about 30%; also: 0% is about no effect
Target sequence (P21728 whole entry, looked up): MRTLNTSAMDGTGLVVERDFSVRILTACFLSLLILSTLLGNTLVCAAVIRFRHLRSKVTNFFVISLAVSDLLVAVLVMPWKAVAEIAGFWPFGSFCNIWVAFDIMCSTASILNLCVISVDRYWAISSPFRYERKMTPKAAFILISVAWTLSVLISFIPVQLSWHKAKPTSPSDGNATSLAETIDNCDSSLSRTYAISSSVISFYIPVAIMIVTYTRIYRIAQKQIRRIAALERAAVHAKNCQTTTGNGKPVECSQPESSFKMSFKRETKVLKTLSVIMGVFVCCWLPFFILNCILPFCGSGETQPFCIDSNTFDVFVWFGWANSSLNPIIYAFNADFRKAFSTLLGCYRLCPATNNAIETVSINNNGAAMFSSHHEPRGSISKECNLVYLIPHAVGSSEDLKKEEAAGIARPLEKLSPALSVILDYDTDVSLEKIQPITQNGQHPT
DRD3 antagonist: antagonists of human D3 dopamine receptor; P35462; D3R cells, DiscoveRx beta-arrestin luminescence, antagonist mode; active compounds read low; max response, negative = inhibition, %; 360,000 compounds, 2.5% hits; in the data active = max response below about -50%; inconclusive = no clear call, values can overlap the other calls; also: % is scaled to controls: 0 for no effect and ±100 for the full control effect
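Cells expressing the human receptor were seeded at 1500 cells/well, incubated overnight at 37 degrees C in 5% CO2, then exposed to library compounds with dopamine controls for 90 minutes at 37 degrees C before luminescent detection.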
D1 agonist: human D1 receptor agonism | P21728 | HEK293 T-REx D1 cells, calcium flux, agonist mode | activation, % at 2 µM | 360,000 compounds, 1% hits | AID 504660; in the data active = activation above about 30%; also: 0% is about no effect
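Tetracycline-induced HEK293 TREx D1 cells, force-coupled to calcium signalling, were dye-loaded with a no-wash calcium kit. Compound was pin-added after a 10 s baseline. Fluorescence was read kinetically at 1 cycle/s for 180 s, with calcium rises flagged as agonism.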
D3 ag: agonists of human D3 dopamine receptor; P35462; D3R DiscoveRx beta-arrestin cells, luminescence, 90 min; max activation, %; 410,000 compounds, 0.58% hits; in the data active = max activation above about 30%; also: 0% is about no effect
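Agonist mode: compounds and dopamine controls were applied to plated cells for 90 min at 37 degrees C after an overnight attachment at 1500 cells/well. Luminescent read-out followed 30 - 60 minutes at room temperature with DiscoveRx detection reagent.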
D1 antag: blocks dopamine activation of the human D1 receptor; activity change, negative = inhibition, % at 10 µM; P21728; AID 504652; 360,000 compounds, 3.2% hits; HEK293 TREx D1 cells, calcium flux, dopamine EC80; active compounds read low; in the data active = activity change below about -30%; also: % is scaled to controls: 0 for no effect and ±100 for the full control effect
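HEK293 T-REx cells expressing inducible, force-coupled D1 receptor; no-wash Ca dye, 30–90 min RT. Cmpd → 180 s read at 1 Hz → EC80 DA → 180 s read.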
The depositor's hits bear a star; ? = inconclusive; · = not tested or not shown; ! = not confirmed by another sample. In the library only some 6% were active in any assay of this set; here they are far more common.

SMILES | D1 potentiator | DRD3 antagonist | D1 agonist | D3 ag | D1 antag
O=C(NCCc1ccccc1)c1ccc(Cl)c([N+](=O)[O-])c1 | -2 | -8 | 2 | -16 | -36*
Cc1cc(C(=O)CCl)c(C)n1CCc1ccc(Cl)cc1 | -7 | -69* | -3 | -17 | ·
CCOC(=O)N1CCC(N2Cc3cccc(C(=O)Nc4ccc(F)cc4)c3C2=O)CC1 | -2 | -4 | 0 | -2 | -53*
Cc1nn(-c2ccccc2)c(=S)n1-c1ccccc1 | -7 | 21 | 0 | -4 | 9
CCOC(=O)c1c(C(C)(C)C)oc2ccc(O)cc12 | 3 | 25 | 88* | -2 | -1
COc1ccccc1N1CCN(CC(O)COc2cccc3ccccc23)CC1 (stereo unspecified) | -4 | -99* | 8 | -74 | -67*!
CCOc1ccc(NC(=O)C2CC(=O)NC(=Nc3ccc(Cl)c(Cl)c3)S2)cc1 (stereo unspecified) | -1 | · | 0 | -9 | 1
Cc1ccc(CSc2nc3cccnc3n2Cc2nc(-c3ccccc3F)oc2C)cc1 | -2 | · | 6 | 8 | 0
CCCN(C(=O)C(NC(=O)c1ccccc1)C(C)C)c1c(N)n(Cc2ccccc2)c(=O)[nH]c1=O (stereo unspecified) | -20 | -18 | 0 | 5 | -77*
O=C1C2Sc3[nH]c(=O)sc3C(c3ccccc3)C2C(=O)N1c1ccccc1 (stereo unspecified) | -8 | -66* | 6 | 1 | 9
Cc1ccc(-c2nnc(SCC(=O)N3CCCc4ccccc43)o2)cc1 | -3 | · | 2 | 8 | -24
CC(=O)c1cccc(NC(=O)C(OC(=O)c2cccs2)c2ccccc2)c1 (stereo unspecified) | 0 | 30 | 9 | -1 | -1
N#CC(=Cc1ccc(O)cc1)C(N)=C(C#N)C#N | -2 | 0 | 16 | -20 | 6
CCCCc1cc(=O)oc2cc(OCC(=O)NCc3ccccn3)ccc12 | 1 | 18 | 3 | 4 | -42*
Clc1cccc(-c2csc(-c3nc(-c4ccc(Br)s4)cs3)n2)c1 | 0 | · | 2 | 2 | 8
CC1(C(=O)Nc2ccc(Cl)c(C(F)(F)F)c2)Cc2c(-c3ccc4c(c3)OCO4)ccnc2O1 (stereo unspecified) | · | -24 | · | -3 | ·
COc1ccc(C2/C=C\CN(C(=O)c3ccc(C)cc3)[C@H](Cc3ccccc3)C(=O)N2Cc2ccc(F)cc2)cc1 (stereo partly specified) | 6 | -19 | 3 | 2 | -50*
Cc1cn2c(=O)cc(COC(=O)COc3ccc(C)c(C)c3)nc2s1 | -2 | · | 24 | 0 | -38*
COc1ccc(CCn2c(N)cc(=O)[nH]c2=O)cc1OC | -7 | -86* | 1 | -13 | -48*
Cc1ccc(C)c(NC(=O)c2cnc3sc(N4CCOCC4)nn3c2=O)c1 | -3 | · | 1 | -46 | 6
COc1ccc(NC(=O)C(=O)c2cc(C)n(-c3ccc(C)cc3)c2C)cc1Cl | -2 | · | 4 | 5 | -53*
COc1cccc(NC(=O)C2(C)CCN2C(=O)CCc2ccc(Cl)cc2Cl)c1 (stereo unspecified) | · | -60* | · | -5 | ·
COc1ccc(NC(=O)c2cnc(N3CCCCC3)c3ccccc23)cc1Cl | -4 | · | 2 | 3 | -1
CCC1(c2ccc(Cl)cc2)NC(=O)N(Cc2ccc(C(=O)OC)cc2)C1=O (stereo unspecified) | -5 | 1 | 30 | 3 | -31*
Cc1ccc2nc(NC(=O)c3ccc(OCC4CCCO4)cc3)sc2c1 (stereo unspecified) | -2 | 65 | 10 | 49* | 18
SMILES | D1 potentiator | DRD3 antagonist | D1 agonist | D3 ag | D1 antag
COc1cc(OC)nc(Nc2nc(C(N)COCc3ccccc3)cs2)n1 (stereo unspecified) | · | -74* | · | -6 | ·
COC(=O)c1ccc(CN2CCc3ccc(NC(=O)c4ccncc4)cc3C2)cc1 | -12 | ? | 16 | -6 | -16
COc1ccc(Cl)cc1C(=O)NCCCN1CCOCC1 | -1 | 1 | 2 | -7 | -1
Cc1c(C(=O)NC(C)CN2CCCCC2)oc2ccccc12 (stereo unspecified) | 6 | -77* | 3 | -54 | 1
COc1ccc(C(CNc2ncnc3sc(C)c(C)c23)N(C)C)cc1 (stereo unspecified) | -3 | -71* | 1 | -14 | 11
Fc1ccc(-c2nn(-c3ccccc3)cc2CNCc2ccccc2)cc1 | 7 | ? | 6 | -16 | 20
CC(=O)c1ccc2c(c1)N(CCCN1CCC(CCO)CC1)c1ccccc1S2 | -7 | 0 | 11 | -7 | -102*
CCOC(=O)c1c(C2COc3ccccc3O2)csc1NC(=O)c1ccccc1 (stereo unspecified) | 1 | -8 | 4 | 33* | -9
COc1cc2[nH]c(-c3ccc(C)cc3)cc(=O)c2cc1OC | -2 | -112* | -3 | -68 | 17
Cc1cccc(NC(=S)NCc2cccn2C)c1 | -4 | -13 | 7 | 4 | -25
COc1ccc(N2CCN(C(=O)CSc3nnc4c5cc(C)ccc5n(C)c4n3)CC2)cc1 | 0 | 21 | 0 | 43* | 0
CN1CCN(c2ccccc2NC(=O)Cn2ncc3c([nH]c4ccccc43)c2=O)CC1 | 4 | -13 | 0 | -17 | 21
CCc1ccc(NC(=O)C(Cc2ccccc2)NS(=O)(=O)c2ccc3c(c2)CCN3C(C)=O)cc1 (stereo unspecified) | -3 | · | 4 | -14 | -11
O=S(=O)(c1ccc(SCc2ccc(Cl)cc2)nc1)N1CCCC1 | -5 | -23 | 11 | -10 | -33*
CCc1nc2ccc(C(=O)Nc3cc(-c4ccccc4)ccc3OC)cn2c1N(C)CCCc1ccccc1 | · | ? | · | -15 | ·
Cc1ccc(NC(=O)CNC(=O)N2CC(=O)Nc3ccccc32)cc1F | -10 | -16 | 3 | -4 | -2
O=C(COC(=O)C12CC3CC(CC(C3)C1)C2)Nc1nccs1 | 3 | 1 | 6 | 2 | -34*
Cc1ccc(CNC(=O)c2ccc(OCC3CCCO3)cc2)cc1 (stereo unspecified) | -6 | 8 | 2 | -3 | -71*
Cc1ccccc1C(=O)OC1CCN(C)CC1 | -5 | -11 | 4 | -31 | 2
Cc1ccc(C)c(Cn2c(=O)n(Cc3ccco3)c(=O)c3oc4ccccc4c32)c1 | -4 | · | 1 | -17 | 10
CC(C)(C)C(=O)c1c(N)[nH]c(C(=O)c2ccccc2)c1-c1ccccc1Br | · | -13 | · | -5 | ·
O=C(NCCN1CCCCC1)Nc1ccccc1 | -3 | -17 | 6 | -24 | 6
Cc1cc(C)n2nc(SCc3cccc(S(=O)(=O)N(C)C)c3)nc2n1 | -7 | 17 | 11 | 3 | -11
CC1CCN(C2CCN(S(=O)(=O)c3ccc(F)cc3)CC2)CC1 | 2 | -17 | 0 | -5 | -33*
COc1ccc(-n2c(SCC(=O)NCc3ccccc3)nc3n[nH]c(C)c3c2=N)cc1 | 3 | · | 2 | 9 | -16
CCC1Sc2ccc(S(=O)(=O)Nc3ccc(OC)c(OC)c3)cc2NC1=O (stereo unspecified) | 5 | 24 | 7 | 16 | -8
Cc1nc(-c2cccc(NC(=O)COc3ccc(Cl)cc3)c2)cs1 | -17 | 19 | 14 | 10 | -44*
